From PubChem BioAssay (EPA / NIEHS)
Activity calls are given as the source filed them. The calls were made as follows: active = hit-call score of the fitted dose curve at least 0.9, where 1 is the maximum; inactive = score below 0.9.

Read-out: Glutathione S-Transferase (GSTA2), GSTA2 (gene 2939)
Assay: LTEA_HepaRG_GSTA2: Life Technologies and Expression Analysis (LTEA) Assay for Glutathione S-Transferase (GSTA2) using HepaRG (AID 2283497)
Conditions: mRNA level, 48 h; actives raise or lower the signal
Protocol: LTEA_HepaRG is a cell based, multiplexed-readout assay that uses HepaRG, a human liver cell line, with measurements taken at 48 hours after chemical dosing on a 96-well plate.LTEA_HepaRG_GSTA2 is one of 102 assay component(s) measured in the LTEA HepaRG cell culture assay. It is a marker of Oxidative Stress.Data from the assay component LTEA_HepaRG_GSTA2 was analyzed into 1 endpoint. This assay endpoint, LTEA_HepaRG_GSTA2, was analyzed with bidirectional fitting relative to DMSO as the negative control and baseline of activity. Using a type of inducible reporter, measures of mRNA induction for gain or loss-of-signal activity can be used to understand regulation of transcription factor activity. To generalize the intended target to other relatable targets, this assay endpoint is annotated to the transferase intended target family, where the subfamily is alkyl and aryl transferase.
A total of 1060 chemcials from the ToxCast library were tested in eight-point concentration-response experiments. Cell culture and cytotoxicity assays were conducted at Thermo Fisher Scientific's Custom Services facility (Madison, WI). A single lot of human HepaRG cells (Thermo Fisher Scientific, Frederick, MD) was used for the cell culture experiments. 96-well format collagen type I coated plates of human HepaRG cells were prepared using established methods. Briefly, cryopreserved HepaRG cells were thawed, plated at a density of approximately 100,000 cells/well in HepaRG Thaw, Plate, and General Purpose media (HPRG770, Thermo Fisher Scientific), and incubated for 48 hours. 0.5% DMSO was selected as vehicle control to balance the requisite need of DMSO in HepaRG cultures to maintain differentiation (for example, baseline metabolism, proportions of hepatocytes vs. cholangiocytes), while enabling further hepatic receptor pathway activation (for example, PXR and CAR) in response to chemical exposure. 48 hours after plating, the culture medium was replaced with HepaRG Serum-Free Incudtion Media. Cells were exposed to each test chemical in duplicate and maintained in CO2 incubators for another 48 hours. Chemical plates were thawed to room temperature and 200x concentrations of treatment groups were prepared. 8-point conentration-reponse curves were made with the highest exposure at 100 uM, followed by half-log dilutions, all in 0.5% DMSO. Each test plate contained variouse controls, induction positive controls (1mM phenobarbital), cytotoxicity positive controls ([…] aflatoxin B1), vehicle controls (0.5% DMSO), and total lysis controls (0.5% DMSO). Cell morphology images were taken using an Essen IncuCyte FLR automated microscope, with six 96-well plates imaged in about 24 minutes. Images were captured and exported and JPEG files. Spent culture media was transfered to black-well plates for the LDH assay, and remaining media was sorted at -80 C for later use. Cells were treated with RLT buffer and frozen until shipped for gene expression analysis. Total RNA was isolated from the cell suspension in 75 uL of Buffer RLT (Qiagen, Germantown, MD 20874) by Quintiles/Expression Analysis (Durham, NC) using a custom isolation procedure. Total RNA from each plate well was transferred to a preamplification plate. Fluidigm's 96.96 Dynamic ArrayTM (Fluidigm, Amsterdam, the Netherlands) technology was used for gene expression analyses by quantitative reverse transcription polymerase chain reaction (qRT-PCR, performed by Quintiles/Expression Analysis, Durham, NC)89. Standard TaqManTM Assays (Applied Biosystems/ThermoFisher Scientific, Foster City, CA) were used to assess the expression of 93 genes selected based on their selectivity and sensitivity to important hepatic receptors known to be modulated by environmental chemicals; importance in human hepatocyte functionality; and hepatotoxicity. […]

SMILES | AC50 | outcome
CC1=C(/C=C/C(C)=C/C=C/C(C)=C/CO)C(C)(C)CCC1 | 52.2 µM (active) | 
Cc1cccc(Nc2cc(Cl)nc(SCC(=O)O)n2)c1C |  | inactive
CCCCCCCCCCCCCCCCCC(=O)O |  | inactive
Cc1ccc(N(C)C)cc1 |  | inactive
CN1CCCC1=O |  | inactive
CCOc1ccc2c(c1)C(C)=CC(C)(C)N2 |  | inactive
NCCO |  | inactive
COc1ccc(S(=O)(=O)N2C(=O)[C@@](c3ccccc3OC)(N3C[C@H](O)C[C@H]3C(=O)N(C)C)c3cc(Cl)ccc32)c(OC)c1 | 25 µM (active) | 
CC(=O)OC/C=C(\C)CCC=C(C)C |  | inactive
NS(=O)(=O)c1cc2c(cc1Cl)NCNS2(=O)=O |  | inactive
CCNc1cccc(C)c1 |  | inactive
CC1(C)CC(N=C=O)CC(C)(CN=C=O)C1 (stereo not given) |  | inactive
CCCCCCC(=O)OCC |  | inactive
CCOC(=O)C(C)(C)Oc1ccc(Cl)cc1 |  | inactive
C[C@]12C=CC(=O)C=C1CC[C@@H]1[C@@H]2C(=O)C[C@@]2(C)[C@H]1CC[C@]2(O)C(=O)CO |  | inactive
CCCCCCCCCCCC(=O)OC |  | inactive
Cc1oc(-c2ccccc2)nc1CCOc1cccc2c1ccn2CCC(=O)O | 81.5 µM (active) | 
Cc1cccc(C)c1O |  | inactive
CC(=O)C(C)=CC1C(C)=CCCC1(C)C (stereo not given) |  | inactive
COc1cc(-c2nc(NC(=O)c3cc4cc(C)cc(C)c4n3CC(=O)O)sc2CCC2CCCCC2)c(OC)cc1Cl | 7.06 µM (active) | 

SMILES | AC50 | outcome
c1cc(-c2ccncc2)ccn1 |  | inactive
CCCCCCCCCCCCCCCC |  | inactive
COCCOC[C@H](CC1(C(=O)NC2CCC(C(=O)O)CC2)CCCC1)C(=O)Oc1ccc2c(c1)CCC2 (stereo not given in full) |  | inactive
CNCc1cc(F)ccc1Oc1ccc(Cl)c(Cl)c1 | 92.7 µM (active) | 
Cc1ccc(C)c(C)c1 |  | inactive
NCC1(Cc2noc(=O)[nH]2)CCCCC1 |  | inactive
Nc1ccc(S(=O)(=O)c2ccc(N)cc2)cc1 |  | inactive
CCCCN(CCCC)CCCC |  | inactive
O=C(N[C@@H](Cc1ccccc1)[C@@H](O)C(=O)N1C[C@@H](O)[C@@H](O)C1)c1cc2cc(Cl)ccc2[nH]1 | 81.7 µM (active) | 
OC[C@@H](O)[C@@H](O)[C@H](O)[C@H](O)CO |  | inactive
Nc1nc(N)c2nc(CNc3ccc(C(=O)N[C@@H](CCC(=O)O)C(=O)O)cc3)cnc2n1 | 0.12 µM (active) | 
COC(=O)c1ccc(O)cc1 |  | inactive
Cc1cc(NC(=O)C(=O)O)cc(C)c1Oc1ccc(O)c2c1CCC2 | 75.6 µM (active) | 
CCCCCCOCCO |  | inactive
CC(=O)OCCOCCOCCOC(C)=O |  | inactive
CCCCCCCC=O |  | inactive
COCCOCCOC |  | inactive
CCCCCCCCCCO |  | inactive
CNC(=O)[C@H]1O[C@@H](n2cnc3c(NCc4cc(Cl)ccc4OCc4cc(C)no4)ncnc32)[C@H](O)[C@@H]1N |  | inactive
CCCCCCCCCCCCCO |  | inactive
